In PubChem BioAssay (NCI):
Compounds without any hit were thinned out: in the full panel of roughly 83,000, 20% have a hit.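 A percent growth of 40 corresponds to 60% growth inhibition; 0 means no net growth; -100 means all cells died. Active threshold: below 10.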 Calls of active or inactive are those of the source.

Tests used:
Experiment in all cases: NCI-60 one-dose screen, 48 h (100 = growth as untreated, 0 = no growth, -100 = all killed)
Details in all cases: 10 µM unless noted
SK-MEL-2 melanoma = tested on: SK-MEL-2 melanoma
EKVX NSCLC = tested on: EKVX NSCLC
SN12C renal = tested on: SN12C renal
UO-31 renal = tested on: UO-31 renal
TK-10 renal = tested on: TK-10 renal
ACHN renal = tested on: ACHN renal
A498 renal = tested on: A498 renal
CCRF-CEM leukemia = tested on: CCRF-CEM leukemia
MOLT-4 leukemia = tested on: MOLT-4 leukemia
SR leukemia = tested on: SR leukemia
RPMI-8226 leukemia = tested on: RPMI-8226 leukemia
OVCAR-5 ovarian = tested on: OVCAR-5 ovarian
OVCAR-4 ovarian = tested on: OVCAR-4 ovarian
SK-OV-3 ovarian = tested on: SK-OV-3 ovarian
IGROV1 ovarian = tested on: IGROV1 ovarian
OVCAR-3 ovarian = tested on: OVCAR-3 ovarian
HS 578T breast = tested on: HS 578T breast
NCI/ADR-RES ovarian = tested on: NCI/ADR-RES ovarian
T-47D breast = tested on: T-47D breast
OVCAR-8 ovarian = tested on: OVCAR-8 ovarian

Measured: growth

O=C(Nc1nccs1)c1noc2ccccc12
inactive: SK-MEL-2 melanoma 109% | EKVX NSCLC 88.6% | SN12C renal 97.1% | UO-31 renal 86.1% | TK-10 renal 133% | ACHN renal 96.9% | A498 renal 101% | CCRF-CEM leukemia 85.7% | MOLT-4 leukemia 96.8% | SR leukemia 87% | RPMI-8226 leukemia 90.4% | OVCAR-5 ovarian 103% | OVCAR-4 ovarian 88.4% | SK-OV-3 ovarian 92.2% | IGROV1 ovarian 84.1% | OVCAR-3 ovarian 110% | HS 578T breast 97% | NCI/ADR-RES ovarian 106% | T-47D breast 57.5%

COc1cc(C2=N/C(=C\c3cc4ccccc4nc3Oc3ccccc3)C(=O)N2C(=N)N)cc(OC)c1OC
inactive: SK-MEL-2 melanoma 84.7% | EKVX NSCLC 72.1% | SN12C renal 43.1% | UO-31 renal 55.3% | TK-10 renal 80.6% | ACHN renal 61.9% | A498 renal 69% | CCRF-CEM leukemia 87.3% | MOLT-4 leukemia 85.1% | SR leukemia 63.8% | RPMI-8226 leukemia 86.1% | OVCAR-5 ovarian 80.7% | OVCAR-4 ovarian 24.3% | SK-OV-3 ovarian 44.2% | IGROV1 ovarian 82.1% | OVCAR-3 ovarian 76.7% | HS 578T breast 33.7% | NCI/ADR-RES ovarian 52.6% | T-47D breast 49%

COc1ccc(C2N(c3cc(OC)c(OC)c(OC)c3)C(=O)C2(F)F)cc1F (configuration not stated)
inactive: SK-MEL-2 melanoma 84.6% | EKVX NSCLC 77.7% | SN12C renal 54.9% | UO-31 renal 53.5% | TK-10 renal 106% | ACHN renal 60.8% | A498 renal 97.8% | CCRF-CEM leukemia 13% | MOLT-4 leukemia 18.7% | SR leukemia 18.7% | RPMI-8226 leukemia 20.8% | OVCAR-8 ovarian 44.1% | OVCAR-5 ovarian 78.7% | OVCAR-4 ovarian 58.3% | SK-OV-3 ovarian 75.5% | IGROV1 ovarian 44.2% | OVCAR-3 ovarian 17.6% | HS 578T breast 21.9% | NCI/ADR-RES ovarian 32.9% | T-47D breast 65.7%

COc1cc(/C=N/Nc2nc(-c3ccc(F)cc3)c(C#N)c(N3CCOCC3)n2)ccc1O
inactive: SK-MEL-2 melanoma 114% | EKVX NSCLC 90.5% | SN12C renal 89.4% | UO-31 renal 81.7% | TK-10 renal 98.9% | ACHN renal 91.3% | A498 renal 87.8% | CCRF-CEM leukemia 84.1% | MOLT-4 leukemia 73.4% | SR leukemia 74.9% | RPMI-8226 leukemia 87.1% | OVCAR-5 ovarian 107% | OVCAR-4 ovarian 89.8% | SK-OV-3 ovarian 102% | IGROV1 ovarian 96.7% | OVCAR-3 ovarian 103% | HS 578T breast 102% | NCI/ADR-RES ovarian 102% | T-47D breast 93.6%

COc1cc(-c2cn(-c3ccc(Cl)c(Cl)c3)c(=O)[nH]2)cc(OC)c1OC
inactive: SK-MEL-2 melanoma 97% | EKVX NSCLC 95.3% | SN12C renal 87.5% | UO-31 renal 93.6% | TK-10 renal 94.7% | ACHN renal 96.5% | A498 renal 110% | CCRF-CEM leukemia 99.6% | MOLT-4 leukemia 85.1% | SR leukemia 31% | RPMI-8226 leukemia 99.3% | OVCAR-8 ovarian 95.1% | OVCAR-5 ovarian 87.6% | OVCAR-4 ovarian 98.9% | SK-OV-3 ovarian 88.3% | IGROV1 ovarian 136% | OVCAR-3 ovarian 99.5% | HS 578T breast 95.3% | NCI/ADR-RES ovarian 95.5% | T-47D breast 90.1%

Nc1c(C(=O)Nc2cccc3ccccc23)sc2nc3c(cc12)CCCCC3
inactive: SK-MEL-2 melanoma 50.5% | EKVX NSCLC 40.4% | SN12C renal 43.4% | UO-31 renal 51.9% | TK-10 renal 62.8% | ACHN renal 53.6% | MOLT-4 leukemia 15.9% | SR leukemia 19.9% | RPMI-8226 leukemia 24.9% | OVCAR-8 ovarian 21.4% | OVCAR-5 ovarian 44.1% | OVCAR-4 ovarian 56.6% | SK-OV-3 ovarian 29.1% | IGROV1 ovarian 44.3% | HS 578T breast 30% | NCI/ADR-RES ovarian 20.3% | T-47D breast 46.7%
active: A498 renal -1.52% | CCRF-CEM leukemia 9.18% | OVCAR-3 ovarian -25.2%

N#CC1(C#N)C2=C(CCCC2)NC(c2c(F)cccc2Cl)C1(C#N)C#N (configuration not stated)
inactive: SK-MEL-2 melanoma 37.6% | EKVX NSCLC 71.1% | SN12C renal 72.1% | UO-31 renal 70% | TK-10 renal 99.8% | ACHN renal 84% | A498 renal 51.3% | CCRF-CEM leukemia 36.1% | MOLT-4 leukemia 43.5% | SR leukemia 30.1% | RPMI-8226 leukemia 43.4% | OVCAR-5 ovarian 87.7% | OVCAR-4 ovarian 66.9% | SK-OV-3 ovarian 79.7% | IGROV1 ovarian 83.3% | OVCAR-3 ovarian 20.3% | HS 578T breast 43.4% | NCI/ADR-RES ovarian 76.6% | T-47D breast 79.7%

CC(=O)c1c(OCC#N)ccc2c(C)cc(=O)oc12
inactive: SK-MEL-2 melanoma 95.6% | EKVX NSCLC 105% | SN12C renal 102% | UO-31 renal 114% | TK-10 renal 118% | ACHN renal 99.8% | A498 renal 101% | CCRF-CEM leukemia 105% | MOLT-4 leukemia 101% | SR leukemia 87.1% | RPMI-8226 leukemia 80% | OVCAR-8 ovarian 124% | OVCAR-5 ovarian 114% | OVCAR-4 ovarian 107% | SK-OV-3 ovarian 110% | IGROV1 ovarian 116% | OVCAR-3 ovarian 120% | HS 578T breast 106% | NCI/ADR-RES ovarian 118% | T-47D breast 97.9%

COc1cc(C2=NNC(c3ccc(N(C)C)cc3)C2)cc(OC)c1OC (configuration not stated)
active: A498 renal -8.21% | SR leukemia -5.74% | OVCAR-3 ovarian 5.84% | HS 578T breast -21.7% | NCI/ADR-RES ovarian -20.7%
inactive: SK-MEL-2 melanoma 60.9% | EKVX NSCLC 44.4% | SN12C renal 49.3% | UO-31 renal 38.9% | TK-10 renal 59.2% | ACHN renal 50.6% | CCRF-CEM leukemia 17% | MOLT-4 leukemia 37.1% | RPMI-8226 leukemia 16% | OVCAR-8 ovarian 24.7% | OVCAR-5 ovarian 30.4% | OVCAR-4 ovarian 52.2% | SK-OV-3 ovarian 19.5% | IGROV1 ovarian 35.4% | T-47D breast 45.8%

CCOC(=O)c1c(C)nc2c(c1N)/C(=C/c1ccc[nH]1)C(=O)N2Cc1ccc(C(F)(F)F)cc1
inactive: SK-MEL-2 melanoma 75.5% | EKVX NSCLC 53.7% | SN12C renal 49.4% | UO-31 renal 35.4% | TK-10 renal 49.3% | ACHN renal 26.1% | A498 renal 57.5% | CCRF-CEM leukemia 75% | MOLT-4 leukemia 78.4% | SR leukemia 62.5% | RPMI-8226 leukemia 104% | OVCAR-5 ovarian 74.5% | OVCAR-4 ovarian 12.6% | SK-OV-3 ovarian 21.9% | IGROV1 ovarian 54.7% | OVCAR-3 ovarian 47.7% | HS 578T breast 38% | NCI/ADR-RES ovarian 49.7% | T-47D breast 24.8%

C#C[C@@]1(O)[C@@H](CO)O[C@@H](n2ccc3c(N)ncnc32)[C@@H]1O
inactive: CCRF-CEM leukemia 13.3% | SR leukemia 12.1% | OVCAR-5 ovarian 25.6% | OVCAR-3 ovarian 18.2% | HS 578T breast 51.6%
active: SK-MEL-2 melanoma -8.72% | EKVX NSCLC -4.75% | SN12C renal -12.3% | UO-31 renal -14.7% | TK-10 renal 3.25% | ACHN renal 3.47% | A498 renal -53.2% | MOLT-4 leukemia -1.22% | RPMI-8226 leukemia 4.21% | OVCAR-8 ovarian -21.7% | OVCAR-4 ovarian 0.622% | SK-OV-3 ovarian -7.62% | IGROV1 ovarian 4.28% | NCI/ADR-RES ovarian -9.78% | T-47D breast -34%

Cc1ccc2nc3nc4ccc[nH]c4cc3c2c1
inactive: SK-MEL-2 melanoma 113% | EKVX NSCLC 56.8% | SN12C renal 105% | UO-31 renal 65.8% | TK-10 renal 46.9% | ACHN renal 81.8% | A498 renal 124% | CCRF-CEM leukemia 98.9% | MOLT-4 leukemia 119% | SR leukemia 18.1% | RPMI-8226 leukemia 49.3% | OVCAR-5 ovarian 90.9% | OVCAR-4 ovarian 65.8% | SK-OV-3 ovarian 89.2% | IGROV1 ovarian 68.2% | OVCAR-3 ovarian 77.6% | HS 578T breast 90.2% | NCI/ADR-RES ovarian 99.9% | T-47D breast 10.3%

C=C1C(=O)O[C@H]2[C@H]1CC/C(COC(=O)NCc1nc3ccccc3[nH]1)=C\CC[C@@]1(C)O[C@@H]21
inactive: SK-MEL-2 melanoma 60.2% | EKVX NSCLC 83% | SN12C renal 81.6% | UO-31 renal 75.5% | TK-10 renal 74.3% | ACHN renal 91.4% | A498 renal 135% | CCRF-CEM leukemia 10.9% | MOLT-4 leukemia 77.3% | SR leukemia 54.1% | RPMI-8226 leukemia 34.7% | OVCAR-5 ovarian 130% | OVCAR-4 ovarian 82.7% | SK-OV-3 ovarian 101% | IGROV1 ovarian 62.7% | OVCAR-3 ovarian 22% | HS 578T breast 102% | NCI/ADR-RES ovarian 99.4% | T-47D breast 43.4%

COc1ccc2nc(-c3ccc(Cl)cc3)cc(C(=O)N3N=C(c4ccc(N)cc4)CC3c3ccccc3)c2c1 (configuration not stated)
inactive: SK-MEL-2 melanoma 43.2% | EKVX NSCLC 35.6% | SN12C renal 57.8% | UO-31 renal 45.5% | TK-10 renal 68.1% | ACHN renal 52.8% | A498 renal 56.9% | CCRF-CEM leukemia 31.2% | MOLT-4 leukemia 43.2% | SR leukemia 25.1% | RPMI-8226 leukemia 29% | OVCAR-5 ovarian 80.9% | OVCAR-4 ovarian 65.8% | SK-OV-3 ovarian 46.1% | IGROV1 ovarian 53.9% | HS 578T breast 48.4% | NCI/ADR-RES ovarian 15.2% | T-47D breast 38.8%
active: OVCAR-3 ovarian 9.64%

CC(C)C1=C[C@@]23CC[C@H]4[C@](C)(COCCC#N)CCC[C@]4(C)[C@H]2C[C@@H]1[C@@H]1[C@H]3[C@@H](OCCC#N)CC[C@@H]1OCCC#N
active: MOLT-4 leukemia 5.36%
inactive: SK-MEL-2 melanoma 24.5% | EKVX NSCLC 17.6% | SN12C renal 32.9% | UO-31 renal 24.8% | TK-10 renal 37.7% | ACHN renal 25% | A498 renal 67.7% | CCRF-CEM leukemia 34.3% | SR leukemia 15% | RPMI-8226 leukemia 18.7% | OVCAR-8 ovarian 34.4% | OVCAR-5 ovarian 65.9% | OVCAR-4 ovarian 27.1% | SK-OV-3 ovarian 64.3% | IGROV1 ovarian 23.5% | OVCAR-3 ovarian 37.1% | HS 578T breast 64.5% | NCI/ADR-RES ovarian 27.8% | T-47D breast 10.5%
